# Sampled rows, rich in hits. Any-hit rate of the full collection: about 2.4%.
# SENP8 block-1 = human SENP8 protease inhibitors, primary screen, biochemical, fluorescence, Nedd8 protein substrate, uHTS | Sentrin-specific protease 8 (Homo sapiens), Q96LD8 | recombinant SENP8 | inhibition, % at 20 µM | 360,000 tested, 0.64% active | AID 602440, 2012; in the data active = inhibition mostly above about 40%, no sharp cut-off; inactive = mostly below about 27%
# Target sequence (Q96LD8 whole entry, looked up): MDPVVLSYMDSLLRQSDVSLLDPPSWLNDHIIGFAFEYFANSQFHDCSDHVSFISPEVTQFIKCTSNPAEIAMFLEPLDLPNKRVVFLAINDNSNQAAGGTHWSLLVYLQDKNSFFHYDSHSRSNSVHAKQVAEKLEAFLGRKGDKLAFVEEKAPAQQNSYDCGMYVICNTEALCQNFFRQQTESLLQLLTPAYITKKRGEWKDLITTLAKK
# SENP6 inh = SENP6 protease inhibitors, primary screen, biochemical, luminescence, uHTS; Sentrin-specific protease 6 (Homo sapiens), Q9GZR1; Recombinant SENP6 catalytic domain, aminoluciferin luminescence; inhibition, % at 10 µM; 330,000 tested, 1.8% active;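 active = inhibition above about 50% at the single tested dose, limit read from the data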
# SENP8 block-2 = SENP8 protease inhibitors, primary screen, biochemical, luminescence. purified SENP8, Z-RLRGG-aminoluciferin cleavage. inhibition, % at 10 µM. 330,000 tested, 1.2% active; in the data active = inhibition above about 50%
# SENP7 block = SENP7 protease inhibitors, primary screen, biochemical, luminescence, uHTS; Sentrin-specific protease 7 (Homo sapiens), Q9BQF6; recombinant SENP7, Z-RLRGG-aminoluciferin luminescence, 40 min; inhibition, % at 5 µM; 330,000 tested, 1.5% active;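 active = inhibition above about 50% at the single test dose, limit read from the data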
# Platelet DG rel = inhibitors of platelet dense granule secretion, primary screen, cell-based, MLPCN, human platelets; inhibition, %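 (compounds screened at 7.5 µM in platelet-rich plasma)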; human platelet-rich plasma, SFLLRN dense granule ATP release, luminescence; 300,000 tested, 0.22% active; AID 1663, 2009;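 active = mean replicate score, as percent of positive control, at or above 50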
# SENP8 conf = human SENP8 protease inhibitors, confirmation, biochemical, Nedd8 protein substrate, single concentration. inhibition, % at 25 µM. shares compounds with SENP8 block-1. 1,400 tested, 15% active. purified SENP8, Nedd8-AMC/pro-Nedd8 cleavage fluorescence, 30 min; in the data active = inhibition mostly above about 39%, no sharp cut-off; inactive = mostly below about 34%
# A number is an active result; 0 = inactive; - = not tested or not shown.
SMILES,SENP8 block-1,SENP6 inh,SENP8 block-2,SENP7 block,Platelet DG rel,SENP8 conf
O=C(NNc1ccccc1)Nc1cc(Cl)ccc1Cl,48,-,-,-,-,0
COc1cc(/C=N/N2CCOCC2)ccc1OCc1ccc(Cl)cc1,42,0,0,0,0,0
CCC(=O)NC1=C(NC(C)c2ccccc2)C(=O)c2ccccc2C1=O (configuration not stated),0,0,0,0,0,-
CCN(CC)S(=O)(=O)c1ccc(NCC2COc3ccccc3O2)c([N+](=O)[O-])c1 (configuration not stated),46.9,0,0,0,0,0
O=C(O)CCC1OC(=O)C(O)=C1c1ccccc1 (configuration not stated),40,0,0,0,0,0
C[C@@H]1CN(Cc2nc(-c3cccs3)no2)C[C@H](C)O1,42.4,0,0,0,0,0
CCCNCc1cc(OC)c(OCCC)cc1Cl,40,0,0,0,0,0
CN(CC(=O)Nc1cccc(F)c1)CC(=O)Nc1ccc(Cl)cc1[N+](=O)[O-],42,0,0,0,0,0
CN1C(=O)C2(OCCCO2)c2ccccc21,0,0,0,0,0,-
CC1CC(=O)N(c2ccc(NCCc3ccc(O)cc3)c([N+](=O)[O-])c2)C1=O (configuration not stated),42,0,0,0,0,0
O=C(Nc1ccccc1N1CCCC1)c1ccc([N+](=O)[O-])o1,40.1,0,0,0,0,54.1
O=C(CNc1ccc2c(c1)OCO2)N/N=C\c1cn(Cc2ccccc2)c2ccccc12,44,0,0,0,0,0
CCN(CC)c1ccc(C=NCCc2ccc(S(N)(=O)=O)cc2)cc1,0,0,0,0,0,-
CCOC(=O)c1cc(NC(=O)Nc2ccccc2Cl)c(C)nc1C,0,0,0,0,0,-
COc1ccc(/C=N/N=C(\N)c2nonc2N)cc1OC,0,0,0,0,0,-
CC(C)c1ccccc1NC(=O)COC(=O)c1cccnc1,0,0,0,0,0,-
O=C1c2cc(F)ccc2-n2c1nc1ccccc1c2=O,42,0,0,0,0,60
CCCC(=O)Nc1ccc(S(=O)(=O)N2CCc3ccccc32)cc1,0,-,-,-,-,-
CCC1(c2ccccc2)ON(c2c(Br)cccc2Br)C1=O (configuration not stated),0,0,0,0,-,-
O=c1c(Cl)c(NCCO)cnn1-c1cccc(Cl)c1,0,0,0,0,0,-
COc1cc(NC(C)=O)c2ncccc2c1[N+](=O)[O-],47.7,0,0,0,0,0
Cc1ccc(C(=O)NCC(=O)OCC(=O)N2CCCc3ccccc32)cc1,55,0,0,0,0,0
COc1ccc(/C=N/N=C2/CC(C)(C)Cc3n[nH]c(=O)cc32)cc1,44,0,0,0,0,0
C[C@@H]1CN([C@@H](C)CO)C(=O)c2cc(NC(=O)C3CCCCC3)ccc2O[C@@H](C)CCCCO[C@@H]1CN(C)Cc1ccncc1,0,-,-,-,-,-
CCN(c1ccccc1)c1nc(Cl)nc2c1cnn2C,0,-,-,-,-,-
SMILES,SENP8 block-1,SENP6 inh,SENP8 block-2,SENP7 block,Platelet DG rel,SENP8 conf
CCOC(=O)CN1C(=O)S/C(=C\c2ccc(-c3ccc(C(=O)O)c(Cl)c3)o2)C1=O,0,0,0,0,0,-
COc1ccc(-c2cc(=O)c3c(O)c(OC)c(OC)c(OC)c3o2)cc1,0,-,-,-,-,-
CCN(CC)S(=O)(=O)c1cc([N+](=O)[O-])ccc1NNC(=O)Nc1ccccc1OC,51,0,0,0,0,0
NC(=O)CC(NC(=O)c1ccccc1)C(=O)O (configuration not stated),42,0,0,0,0,0
C=CCn1ccc(=NC=C(C#N)C#N)c2ccccc21,45,0,0,0,0,0
Cc1oc(-c2ccccc2)cc1C(=O)Nc1cccc(C(=O)O)c1,0,0,0,0,0,-
CCN1CCCC1CNC(=O)Cn1cc(C)c(=O)[nH]c1=O (configuration not stated),0,-,-,-,-,-
CCN1CCN(CC#CCOc2ccccc2OC)CC1,0,0,0,0,0,-
CC(C)C[C@H](NC(=O)N1c2ccccc2NC(=O)[C@@H]1C(C)C)C(=O)N1CCC[C@@H]1C(=O)O,55.7,0,0,0,0,0
COc1ccc(NC(=O)N(C)C[C@H]2OCCCC[C@@H](C)Oc3ccc(NC(=O)c4ccccc4)cc3C(=O)N([C@H](C)CO)C[C@@H]2C)cc1,0,-,-,-,-,-
CC(C)(C)c1ccc2c(c1)OC(C(=O)N/N=C/c1ccc([N+](=O)[O-])o1)CO2 (configuration not stated),44,0,0,0,0,0
O=C1N/C(=N\c2ccccn2)SC1Cc1ccccc1Cl (configuration not stated),0,0,0,0,0,-
CC(C)[C@H](NC(=O)N1c2ccccc2NC(=O)[C@@H]1C(C)C)C(=O)N[C@H](Cc1ccccc1)C(=O)O,40.0,0,0,0,0,0
C/C(=N\NC(=O)CCc1ccccc1)C1C(=O)c2ccccc2C1=O,0,0,0,0,0,-
Nc1sc2c([n+]1CCCS(=O)(=O)[O-])CCCC2,0,0,0,0,0,-

# Screening results: PubChem, several laboratories
